The whole screen tested about 52,000 compounds, of which about 4,300 (8.3%) were called active. This excerpt belongs to a sample that is enriched for actives. Values without a mark were called inactive. Rule as the data show it: active = survival mostly below about 52% (no sharp cut-off); inactive = mostly above about 56%.
Each compound was assayed on DeltatarO mutant (assay: S. aureus survival, RN4220 and DeltatarO strains – OD600, teichoic acid synthesis inhibitors, primary screen (AID 463173)). Settings: S. aureus RN4220 wild type/DeltatarO growth, OD600, 18 h, stronger effect = lower value, screened at 18.75 µg/mL (by protocol).

| SMILES | survival |
| --- | --- |
| COc1ccc(N2CCN(C(=O)c3cc(-c4ccc(C)c(F)c4)on3)CC2)cc1 | 92% |
| CCOCCCn1c(=N)c(S(=O)(=O)c2ccccc2)cc2c(=O)n3cc(C)ccc3nc21 | 88% |
| COc1cc(NC(=O)C2CCN(c3cnccn3)CC2)cc(OC)c1 | 79% |
| CCN1CCN(C(=O)c2ccc3c(c2)N(Cc2ccccc2F)C(=O)c2ccccc2S3=O)CC1 (stereo not drawn) | 105% |
| CCOc1cc(C(=O)NCC(c2ccc(N(C)C)cc2)N2CCOCC2)cc(OCC)c1OCC (stereo not drawn) | 101% |
| COc1ccc(N2CC(NC(=O)c3c(F)cccc3Cl)CC2=O)cc1OC (stereo not drawn) | 95% |
| CCCS(=O)(=O)Nc1cccc(-c2cn3ccsc3n2)c1 | 134% |
| Cc1cccc(NC(=O)CSc2nc3ccc(NC(=O)c4ccco4)cc3s2)c1 | 66% |
| CCOC(=O)c1ccc(N2C(=O)c3n[nH]c(-c4ccco4)c3C2c2cccc(OC)c2)cc1 (stereo not drawn) | 91% |
| CCOc1cc(C)c(C(C)C)cc1S(=O)(=O)n1ccnc1CC | -3% (active) |
| O=c1c2sc3ccccc3c2n(Cc2cccc(Cl)c2)c(=O)n1Cc1ccccc1 | 66% |
| COc1ccc(S(=O)(=O)c2nnn(-c3ccc(C)c(Cl)c3)c2C)cc1 | 99% |
| CCCC(=O)Oc1c(Sc2ccc(C)cc2)c(C)nn1-c1ccccc1 | 56% |
| O=C(O)c1ccc(N=NSCCO)cc1 | 79% |
| CCOC(=O)c1c(C)c(-c2ccccc2)n(CC(=O)Nc2ccc(OCC)cc2)c1C | 73% |
| CCOc1ccc(C(=O)c2cnc3ccc(Cl)cc3c2S(=O)(=O)c2ccc(C)cc2)cc1 | 80% |
| CCCCNC(=O)c1ccc2c(c1)N(CC)C(=O)c1ccccc1S2 | 102% |
| CSc1ccc(CCNC(=O)CCc2c(C)nc3c(c(C)nn3-c3ccc(C)c(C)c3)c2C)cc1 | 91% |
| COc1ccc(C(=O)Nc2cc(-c3nc4ncccc4o3)ccc2C)cc1Br | 40% (active) |
| Cc1cc(C)cc(N2C(=O)CC(c3ccc(C(F)(F)F)cc3)C3=C2COC3=O)c1 (stereo not drawn) | 72% |
| c1ccc(C2=NNC(c3nc4ccccc4[nH]3)C2)cc1 (stereo not drawn) | 60% |
| CCN(CC)C(=O)Cn1ncc2c([nH]c3ccccc32)c1=O | 118% |
| COc1ccccc1-c1nc2c(c(SCC(=O)Nc3ccccc3F)n1)Cc1c(CO)cnc(C)c1O2 | 88% |
| COc1cccc(-n2c(C)nc3cc(C(=O)O)ccc32)c1 | 177% |

| SMILES | survival |
| --- | --- |
| Cn1nc(-c2ccccc2)c(-c2ccccc2)c(C(=O)Nc2ccc(S(N)(=O)=O)cc2)c1=O | 49% (active) |
| CCc1cccc(OCC(=O)Nc2ccc(S(=O)(=O)Nc3ncccn3)cc2)c1 | 43% (active) |
| Cc1ccc2scc(N3CCc4ccccc4C3)c(=O)c2c1 | 73% |
| O=S(=O)(NCCc1csc2nc(-c3ccc(Cl)cc3)nn12)c1cccs1 | 84% |
| CCC(=O)N1CCc2cc(Br)cc(S(=O)(=O)N3CCC(C(=O)Nc4ccc(OC)cc4)CC3)c21 | 8% (active) |
| CCOC(=O)c1c(NC(=O)CS(=O)(=O)c2ccc(Cl)cc2)sc2c1CCCC2 | 77% |
| Cc1ccnc(NS(=O)(=O)c2ccc(NC(=O)c3nc(SC(C)C)ncc3Cl)cc2)n1 | 58% |
| Cc1ccc(Cl)cc1-n1c(=O)c2sc3ccccc3c2n(CC(=O)NC2CCCC2)c1=O | 13% (active) |
| Cc1nnc2c(N3CCN(c4ccccc4)CC3)nc3ccc(C(=O)c4ccccc4)cc3n12 | 80% |
| Cc1cc(C)cc(NC(=O)Cn2c(C)cc(C)c(C#N)c2=O)c1 | 89% |
| CCc1ccc(C(=O)COC(=O)C(Cc2c[nH]c3ccccc23)NC(=O)c2ccc(Br)cc2)cc1 (stereo not drawn) | 142% |
| Cc1cc(C)c(S(=O)(=O)n2cnc(C)c2)c(C)c1 | 95% |
| CCN(CC)CCC(=O)c1ccc(OC(C)C)cc1 | 92% |
| O=C(c1ccc(Cl)cc1)n1nc(-c2cccnc2)nc1NCc1ccc(F)cc1 | 43% (active) |
| COc1cccc(-n2c(=O)c3c(C)c(C)sc3n(CC(=O)NCCc3ccc(OC)c(OC)c3)c2=O)c1 | 94% |
| CCOc1ccc(NC(=O)CSc2nnc(-c3ccc(C)cc3)c(-c3ccc(C)cc3)n2)cc1 | 115% |
| CS(=O)(=O)NCCc1csc2nc(-c3ccccc3)nn12 | -2% (active) |
| COCCCNC(=O)CSc1nc2c(sc3ccccc32)c(=O)n1CCc1ccc(OC)c(OC)c1 | -4% (active) |
| O=C(Cn1c(=O)n(CCCS(=O)(=O)C2CCCCC2)c(=O)c2ccccc21)Nc1ccccc1C(F)(F)F | 91% |
| CCOc1cc(CNC(=O)CN2CCSc3ccccc32)cc(OCC)c1OCC | 85% |
| Clc1ccc(-c2ccc(CNCCSc3nnnn3-c3ccccc3)o2)cc1 | 52% |
| Cc1ccccc1OCc1ccc(-c2nc(C#N)c(N3CCCCC3)o2)o1 | 99% |
| CCc1ccc(NC(=O)C2CCN(c3nn4c(=O)cc(C)nc4s3)CC2)cc1 | 101% |
| O=C(c1cccc(F)c1)N1CCN(C(=O)c2cccc3ccccc23)CC1 | 92% |

| SMILES | survival |
| --- | --- |
| Cc1cc(C)n(-c2n[nH]c(=S)c3ccccc23)n1 | 81% |
| Cc1c(NC(=O)c2cc(-c3cccc(O)c3)on2)c(=O)n(-c2ccccc2)n1C | 56% |
| CCOc1ccc(NC(=O)CNS(=O)(=O)c2ccc(Br)s2)cc1 | 49% |
| Fc1ccc(-c2cn3cc(Cc4ccccc4)sc3n2)cc1 | 81% |
| CC(C)C(=O)Nc1ccc(NC(=O)c2ccccc2)nc1 | 87% |
| CCOc1ccc(NC(=O)CCS(=O)(=O)c2cc3c4c(c2)CCN4C(=O)CC3)cc1 | 74% |
| Cc1cc(OC(C)C(=O)Nc2cccc(-c3nc4ccccc4o3)c2)cc(C)c1Cl (stereo not drawn) | 46% (active) |
| Fc1ccc(Nc2c(-c3c[nH]c4ccccc34)nc3ccccn23)cc1 | 70% |
| Cc1ccc(-c2nnc(Nc3cccc(O)c3)c3ccccc23)cc1S(=O)(=O)N1CCCCC1 | 60% |
| CCC1(CC)Cc2ccccc2-c2nc(NCCCO)[nH]c(=O)c21 | 82% |
| COc1ccc(C(=O)Nc2nc3n(n2)C(c2ccc(Cl)cc2)C=C(c2ccccc2)N3)cc1OC (stereo not drawn) | 59% |
| CCN(CC)c1cc(C)c2cc(NC(=O)c3cccc(OC)c3)ccc2n1 | 40% |
| CCCCSc1nnc2c(n1)OC(C)N(C(C)=O)c1ccccc1-2 (stereo not drawn) | 154% |
| CC(C(=O)Nc1ccccc1C(=O)N1CCCC1)n1nnc2ccccc21 (stereo not drawn) | 77% |
| Cc1cc(C)nc(SCC(=O)Nc2ccc(N3CCOCC3)cc2)n1 | 82% |
| CCOC(=O)c1c(C)oc2c1cc(NS(=O)(=O)c1ccc(C)cc1)c1ccccc12 | 56% |
| CCc1ccc(-n2nc(C)c3c(C)cc(=O)n(CC(=O)Nc4ccc(OC)c(OC)c4)c32)cc1 | 84% |
| O=C(NCCc1ccc(F)cc1)C(=O)NCC(c1ccco1)S(=O)(=O)c1cccs1 (stereo not drawn) | 66% |
| Cc1c(Cl)cccc1-c1ccc(C(=O)Nc2ccc(F)cc2)o1 | 1% (active) |
| COc1cc(-c2ccno2)ccc1S(=O)(=O)N1CCN(c2ccc(F)cc2)CC1 | 67% |
| CCc1ccc(-n2c(N3CCN(c4ccc(F)cc4)CC3)nc3ccccc3c2=O)cc1 | 83% |
| COC(=O)c1ccccc1NC(=O)c1ncoc1-c1ccco1 | 62% |
| CC1(C)CC(=O)c2cc(C(=O)Nc3ccc(Br)cc3)c(=O)n(-c3ccc(Cl)cc3)c2C1 | 42% (active) |
| CCC1CCCCN1C(=O)CSc1nc2c([nH]c3ccccc32)c(=O)n1-c1ccc(OC)cc1 (stereo not drawn) | 25% (active) |

| SMILES | survival |
| --- | --- |
| CCOCCCNC(=O)c1ccc(-c2nc(CS(=O)(=O)c3ccccc3)c(C)o2)cc1 | 66% |
| Cc1ccccc1-c1nc(CS(=O)(=O)CC(=O)N2CCN(c3ccccc3)CC2)c(C)o1 | 65% |
| Cc1ccc2nc(-c3ccc(F)cc3)c(NC(C)(C)CC(C)(C)C)n2c1 | 12% (active) |
| COc1ccc(Cc2nc3ccccc3n2Cc2ccccc2F)cc1 | 18% (active) |
| COc1cccc(NC(=O)c2c(C)nn(-c3cccc(C)c3)c2-n2cccc2)c1 | 8% (active) |
| CCn1cc(C(=O)NCCc2ccc(Cl)cc2)c(=O)c2cc(S(=O)(=O)N(C)C3CCCCC3)ccc21 | 84% |
| CCN(CC)c1ccc(NC(=O)CCS(=O)(=O)c2cc3c(cc2Cl)NC(=O)CO3)c(C)c1 | 86% |
| CCOC(=O)c1ccc(Nc2c(-c3ccc(O)cc3)nc3nc[nH]n23)cc1 | 91% |
| Cc1ccc2nc3c(c(Nc4ccc(C)c(C)c4)c2c1)CCC3 | 38% (active) |
| CCc1ccc(S(=O)(=O)Nc2cc3c(cc2N2CCOCC2)n(C)c(=O)c(=O)n3C)cc1 | 6% (active) |
| COc1ccc(NC(=O)C(NC(=O)Cc2cccs2)c2ccc(OC)cc2)cc1 (stereo not drawn) | 137% |
| Nc1ncc(S(=O)(=O)NCc2ccccc2)cn1 | 70% |
| Cc1cc(C)c(NC(=O)c2cc(CN3CCOCC3)on2)c(C)c1 | 70% |
| CCOc1ccc(-n2c(SCC(=O)NCc3ccco3)nc3c([nH]c4ccccc43)c2=O)cc1 | 37% (active) |
| Nc1nc(-c2ccco2)nn1C(=O)c1ccc(Cl)cc1Cl | 91% |
| CCCOc1ccc(Nc2nc(SC)ncc2C(=O)OCC)cc1 | 65% |
| CC(=O)N1CCc2cc(Br)cc(S(=O)(=O)N3CCN(c4cccc(C)c4)C(C)C3)c21 (stereo not drawn) | 74% |
| Cc1cccc(NCN2C(=O)S/C(=C/c3ccc(N(C)C)cc3)C2=O)c1 | 73% |
| COc1cc(C2NC(=O)NC(C)=C2C(=O)Nc2cc(C)cc(C)c2)ccc1O (stereo not drawn) | 38% (active) |
| O=C(NCCCN1CCN(c2ccccc2F)CC1)C1COc2ccccc2C1 (stereo not drawn) | 92% |
| COc1ccc(Cn2ccc3nc(C)c(C(=O)Nc4ccc(F)cc4)cc3c2=O)cc1 | 20% (active) |

Source: PubChem BioAssay AID463173 (ICCB-Longwood Screening Facility, Harvard Medical School, 2010)
